# From the supplement of paper PMC7156485
# What was measured:
# Conditions in all cases: concentration: 10 µM; 24 h
# [1] = tested on: HCC1569; experiment: cell number relative to DMSO (% of DMSO); higher = more cells (less growth inhibition / toxicity)
# Summary of the method: (§1)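 Six fields per well were imaged at ×10 after the cells were fixed in 3.7% formaldehyde and stained with a rabbit anti-H1.0 antibody, an AlexaFluor 647 secondary and DAPI. The HCC1569 and TDF cells had been plated at 800 per well in 384-well plates (RPMI, 10% FBS) and treated in triplicate with compounds at 10 µM for 24 h at 37 °C. The values are the median of replicates of H1.0 nuclear intensity or cell number, as percent of the plate control. Smoothing for positional effects was applied to HCC1569 data.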
# [2] = tested on: TDF; experiment: as above
# Summary of the method: as §1
# [3] = tested on: TDF; experiment: H1.0 immunofluorescence intensity relative to DMSO (% of DMSO); higher = stronger H1.0 induction, active = 120 or more
# Summary of the method: as §1
# [4] = tested on: HCC1569; experiment: H1.0 immunofluorescence intensity relative to DMSO (% of DMSO); higher = stronger H1.0 induction, active = 140 or more
# Summary of the method: as §1
# 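For H1.0 immunofluorescence intensity relative to DMSO in this document: TDF is a line of transformed human dermal fibroblasts of mesenchymal origin.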
# 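For cell number relative to DMSO in this document: TDF denotes transformed human dermal fibroblasts of mesenchymal origin.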
Structure (SMILES),cell number [1],cell number [2],H1.0 immunofluorescence intensity [3],H1.0 immunofluorescence intensity [4]
CCCS(=O)c1ccc2nc(NC(=O)OC)[nH]c2c1 (stereo unspecified) [Ricobendazole],98.4,81.6,114 (inactive),109 (inactive)
c1ccc(-c2cnc(Nc3ccc(OCCN4CCCC4)cc3)s2)cc1 [Flt-3 Inhibitor III],80.3,74.2,97.1 (inactive),150 (active)
COc1ccc(Br)cc1S(=O)(=O)NC(=O)/C=C/c1ccccc1Cc1ccc2ccccc2c1,98.1,103,90.2 (inactive),103 (inactive)
CC1OC(OCC2OC(Oc3cc(O)c4c(c3)OC(c3ccc(O)cc3)CC4=O)C(O)C(O)C2O)C(O)C(O)C1O (stereo unspecified) [Narirutin],101,103,94.7 (inactive),80.9 (inactive)
OCC1OC(Oc2ccc(O)cc2)C(O)C(O)C1O (stereo unspecified) [Arbutin],99.6,101,102 (inactive),92.1 (inactive)
CCCCCC(O)CCCC(=O)[O-].[Na+] (stereo unspecified) [5-hydroxydecanoic acid sodium],99.5,96,99.5 (inactive),114 (inactive)
CCOC(=O)c1c2c3c(cccc3[nH]c1=O)C(=O)c1ccccc1-2,99.7,108,94.2 (inactive),99.9 (inactive)
CCCCCC=CCC(O)C=CC=CCCC(=O)O [Tetranor-12(R)-HETE],104,93.9,100 (inactive),102 (inactive)
CC(C)NCC(O)COc1cccc2ccccc12.Cl (racemic),101,91.5,98.8 (inactive),94.2 (inactive)
COc1c(O)cc2c(c1O)C1OC(CO)C(O)C(O)C1OC2=O (stereo unspecified) [Bergenin],99,107,91.7 (inactive),93.5 (inactive)
CCCOc1cc2c(cc1\C(C)=C/C=C/C(C)=C/C(=O)O)C(C)(C)CCC2(C)C,97.9,107,90.3 (inactive),95.9 (inactive)
CC12CCC(=O)C=C1CCC1C2CCC2(C)C1CCC2(O)C(=O)CO (stereo unspecified) [Cortexolone],98.2,99.3,90.2 (inactive),96.2 (inactive)
"CCCCCCCCC=CCCCCCCCC(=O)OCC(CO)OC(=O)CCCCCCCC=CCCCCCCCC (stereo unspecified) [1,2-Dioleoyl-glycerol (18:1)]",100,104,95.2 (inactive),101 (inactive)
COc1cc2c(cc1-c1c(C)noc1C)ncc1[nH]c(=O)n([C@H](C)c3ccccn3)c12,75,66.3,138 (active),218 (active)
CCCCCCCCCCCCCCCCCC(=O)O [Octadecanoic acid],102,101,104 (inactive),95.3 (inactive)
CN1CCC(=C2c3ccccc3CC(=O)c3sccc32)CC1 [Ketotifen],104,102,97.6 (inactive),124 (inactive)
Cc1cc(C(C)(C)C)c(O)c(C(C)(C)C)c1,99.4,105,90.4 (inactive),99 (inactive)
"COc1cc2c3cc1Oc1cc(ccc1O)CC1c4c(cc(OC)c(O)c4Oc4ccc(cc4)CC3N(C)CC2)CC[N+]1(C)C (single isomer, unassigned; (+)) [(+)-Tubocurarine chloride]",103,92.5,104 (inactive),89.2 (inactive)
Cl.Clc1ccc(Cn2c(CN3CCCC3)nc3ccccc32)cc1 [Clemizole hydrochloride],99,112,93.5 (inactive),90.7 (inactive)
Cc1ccc(-c2c(-c3nn(C)c4ncnc(N5CC[C@H](N6CCCCC6)C5)c34)cnn2C)cc1,99.6,96.4,103 (inactive),99.2 (inactive)
CN(C)c1ccccc1CN1CCCN(Cc2ccccc2N(C)C)C1c1ccncc1,83.9,65.2,109 (inactive),137 (inactive)
O=C1c2c(O)cc(O)cc2O[C@H](c2cc(O)c(O)c(O)c2)[C@H]1O,95.8,99.5,98.9 (inactive),93.3 (inactive)
COc1c2ccoc2cc2oc(=O)ccc12 [Bergapten],97.8,94,102 (inactive),99.9 (inactive)
COc1ccc(C2CC(=O)c3c(O)cc(O)cc3O2)cc1O (stereo unspecified) [Hesperitine],98.4,101,98.1 (inactive),92.8 (inactive)
